This is an account of results in PubChem BioAssay.

For part of these data: Measured potencies and affinities stand elsewhere. Active and inactive are the calls of the source.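 Rule for the calls, unless noted: active = fitted half-maximal concentration within the tested dose range, moderate curve steepness, a statistically real signal drop, and little compound fluorescence or tag-binding interference; inactive = the rest.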

Assay [1] has as its target Cell division control protein 42 homolog (Homo sapiens) (UniProt P60953). The experiment in a line: activated mutant Cdc42 GTP-binding inhibitors, dose response, biochemical, multiplex bead flow cytometry, Bodipy-FL-GTP (AID 1333). On the technique in general: Flow cytometry measures light scatter and fluorescence of single cells or particles in a stream.
Assay [2] has the same target. The experiment in a line: wildtype Cdc42 GTP-binding inhibitors, dose response, biochemical, multiplex bead flow cytometry, Bodipy-FL-GTP (AID 1334;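 active = fitted half-maximal concentration within the tested range, moderate curve steepness, significant signal drop, and little compound fluorescence or bead-linkage interference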). The note with it: bead-based flow cytometry, Bodipy-FL-GTP binding to GST-Cdc42; at 100 µM (top of the series) unless noted.
For assay [3], the target named is GTPase HRas (Homo sapiens) (UniProt P01112). Kind of assay: inhibitors of GTP binding to wildtype Ras, dose response, biochemical, multiplex bead flow cytometry (AID 1335;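 active = fitted half-maximal concentration within 10 nM to 100 µM, steepness 0.5 to 2, significant signal drop, low assay interference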). The settings on record: bead-based flow cytometry, Bodipy-GTP binding to GST-Ras; at 100 µM (top of the series) unless noted.
Assay [4] deals with Ras-related protein Rab-7a (dog), GTP binding. Kind of assay: Rab7 GTP binding inhibitors, potency, dose response, biochemical, wildtype, multiplex bead flow cytometry (AID 1336; call rule not given here).
The target in assay [5] is Ras-related C3 botulinum toxin substrate 1 (Homo sapiens) (UniProt P63000). The experiment in a line: wildtype Rac1 GTP binding inhibitors, dose response, biochemical, multiplex bead flow cytometry (AID 1340;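 active = dose curve with midpoint inside tested range, moderate steepness, plateau gap beyond fit error, low compound glow and bead-link interference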). The note with it: GST-Rac1 beads, Bodipy-FL-GTP binding; at 100 µM (top of the series) unless noted.
Assay [6] has as its target GTPase HRas (Homo sapiens) (UniProt P01112). Kind of assay: activated Ras mutant GTP binding inhibitors, dose response, biochemical, multiplex bead flow cytometry (AID 1341;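 active = dose-response curve with midpoint inside the tested range, moderate steepness, significant amplitude and little compound fluorescence or bead-attachment interference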;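 note: GST-tagged constitutively activated Ras mutant immobilized on beads and multiplexed with other GTPases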).

Sequence of Cell division control protein 42 homolog (Homo sapiens) (P60953 whole entry, looked up): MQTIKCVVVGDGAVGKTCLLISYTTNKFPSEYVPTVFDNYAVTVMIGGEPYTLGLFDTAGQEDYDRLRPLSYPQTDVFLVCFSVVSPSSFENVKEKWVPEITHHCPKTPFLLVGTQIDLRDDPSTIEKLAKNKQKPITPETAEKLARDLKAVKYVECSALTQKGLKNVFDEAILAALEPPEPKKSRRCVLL
Sequence of GTPase HRas (Homo sapiens) (P01112 whole entry, looked up): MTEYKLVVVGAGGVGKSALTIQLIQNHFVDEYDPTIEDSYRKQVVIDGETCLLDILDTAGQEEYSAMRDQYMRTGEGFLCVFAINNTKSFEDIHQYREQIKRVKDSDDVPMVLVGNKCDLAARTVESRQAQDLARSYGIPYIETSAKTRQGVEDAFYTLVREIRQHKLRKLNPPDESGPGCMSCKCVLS

Turning to `O=C1CC(c2ccc(F)cc2)Sc2ccccc2N1` (stereo not given), the call in assay [1], in assay [4] and in assay [6] was inactive. For the same compound, in assay [2], the fluorescence, percent of control (lower = inhibition) worked out at 101%. This compound showed a GTP binding, percent of control in assay [3] of 170%. In addition, the GTP binding signal, raw median fluorescence (lower = inhibition) (MCF (arbitrary fluorescence units)) in assay [5] worked out at 207.

As for `O=C(Cn1cnc2cc([N+](=O)[O-])ccc2c1=O)NCCc1ccc(F)cc1`, the outcome in assay [1], in assay [4] and in assay [6] was inactive. For the same compound, in assay [2], the fluorescence, percent of control (lower = inhibition) is 35.9%. This compound displayed a GTP binding, percent of control in assay [3] of 80.9%. This compound also showed a GTP binding signal, raw median fluorescence (lower = inhibition) (MCF (arbitrary fluorescence units)) in assay [5] of 182.

For the compound `Cn1c(O)c(C2=c3ccccc3=NC2=O)[nH]c1=S`, the result in assay [1], in assay [4] and in assay [6] was inactive. Also, in assay [2], the fluorescence, percent of control (lower = inhibition) is 37.9%. The same compound yielded a GTP binding, percent of control in assay [3] of 83.1%. In assay [5], this compound gave a GTP binding signal, raw median fluorescence (lower = inhibition) (MCF (arbitrary fluorescence units)) of 214.

As to `COc1ccc(OCc2nc3c4cc(OC)c(OC)cc4nc(=S)n3[nH]2)cc1`, the result in assay [1], in assay [4] and in assay [6] was inactive. Besides, the fluorescence, percent of control (lower = inhibition) in assay [2] worked out at 31.9%. In assay [3], the GTP binding, percent of control turned out to be 75.5%. The GTP binding signal, raw median fluorescence (lower = inhibition) (MCF (arbitrary fluorescence units)) in assay [5] is 186.

For `O=C(O)c1cccnc1OCc1ccccc1`, the outcome in assay [1], in assay [4] and in assay [6] was inactive. In assay [2], the fluorescence, percent of control (lower = inhibition) came out at 88.8%. In assay [3], the GTP binding, percent of control is 103%. In assay [5], this compound returned a GTP binding signal, raw median fluorescence (lower = inhibition) (MCF (arbitrary fluorescence units)) of 63.4.

In the case of `O=C(Oc1cccc(O)c1)C1CCCCC1`, the result in assay [1], in assay [4] and in assay [6] was inactive. Besides, the fluorescence, percent of control (lower = inhibition) in assay [2] came out at 36.8%. Besides, in assay [3], the GTP binding, percent of control turned out to be 81.6%. This compound gave a GTP binding signal, raw median fluorescence (lower = inhibition) (MCF (arbitrary fluorescence units)) in assay [5] of 296.

In the case of `COc1ccc(-c2nn3c(-c4ccco4)nnc3s2)cc1OC`, the call in assay [1], in assay [4] and in assay [6] was inactive. Also, in assay [2], the fluorescence, percent of control (lower = inhibition) was 39.1%. Besides, the GTP binding, percent of control in assay [3] was determined as 132%. This compound showed a GTP binding signal, raw median fluorescence (lower = inhibition) (MCF (arbitrary fluorescence units)) in assay [5] of 143.

Turning to `Nc1ccc(-c2cn3cccnc3n2)cc1`, the call in assay [1], in assay [4] and in assay [6] was inactive. The fluorescence, percent of control (lower = inhibition) in assay [2] is 40.9%. Further, in assay [3], the GTP binding, percent of control stood at 88.5%. The compound further showed a GTP binding signal, raw median fluorescence (lower = inhibition) (MCF (arbitrary fluorescence units)) in assay [5] of 287.

Regarding `O=C(N/N=C/c1ccco1)c1ccc(C(=O)N/N=C/c2ccco2)o1`, the compound was called inactive in assay [1], in assay [4] and in assay [6]. Besides, the fluorescence, percent of control (lower = inhibition) in assay [2] stood at 32.1%. The compound further gave a GTP binding, percent of control in assay [3] of 72.4%. For the same compound, the GTP binding signal, raw median fluorescence (lower = inhibition) (MCF (arbitrary fluorescence units)) in assay [5] was 184.

On to `CCOC(=O)c1cc(C(=O)OCC)c2ccccn2c1=O`, for which the result in assay [1], in assay [4] and in assay [6] was inactive. Moreover, in assay [2], the fluorescence, percent of control (lower = inhibition) is 42.1%. The compound also returned a GTP binding, percent of control in assay [3] of 87.2%. This compound came in with a GTP binding signal, raw median fluorescence (lower = inhibition) (MCF (arbitrary fluorescence units)) in assay [5] of 246.

Turning to `O=C(O)CC/C(=C\c1ccc(N2CCCC2)c([N+](=O)[O-])c1)c1nc2ccccc2s1`, the outcome in assay [1], in assay [4] and in assay [6] was inactive. Besides, the fluorescence, percent of control (lower = inhibition) in assay [2] was 34.4%. The GTP binding, percent of control in assay [3] was found to be 81.8%. In assay [5], the GTP binding signal, raw median fluorescence (lower = inhibition) (MCF (arbitrary fluorescence units)) was found to be 244.

`N#CC(C#N)=C1C=CC=CN1/C(=C\c1ccccc1Cl)C(=O)c1ccccc1`: the call in assay [1], in assay [4] and in assay [6] was inactive. In addition, the fluorescence, percent of control (lower = inhibition) in assay [2] turned out to be 26.2%. This compound displayed a GTP binding, percent of control in assay [3] of 76.3%. In assay [5], the GTP binding signal, raw median fluorescence (lower = inhibition) (MCF (arbitrary fluorescence units)) stood at 226.

In the case of `Cc1nc(N/N=C/c2ccc(O)cc2)c2cnn(-c3ccccc3)c2n1`, the compound was classed as inactive in assay [1], in assay [4] and in assay [6]. For the same compound, the fluorescence, percent of control (lower = inhibition) in assay [2] turned out to be 30.2%. The same compound had a GTP binding, percent of control in assay [3] of 73.5%. In assay [5], this compound displayed a GTP binding signal, raw median fluorescence (lower = inhibition) (MCF (arbitrary fluorescence units)) of 191.

As for `Cc1cc2ccccn2c1C(=O)c1ccc(Cl)c([N+](=O)[O-])c1`, the outcome in assay [1], in assay [4] and in assay [6] was inactive. Moreover, the fluorescence, percent of control (lower = inhibition) in assay [2] amounted to 38.8%. This compound gave a GTP binding, percent of control in assay [3] of 86.1%. In addition, in assay [5], the GTP binding signal, raw median fluorescence (lower = inhibition) (MCF (arbitrary fluorescence units)) was 216.

Consider `COc1cc(/C=N\NC(=O)c2ccc(Cn3nc([N+](=O)[O-])c(Cl)c3C)o2)ccc1O`, for which the call in assay [1], in assay [4] and in assay [6] was inactive. In addition, the fluorescence, percent of control (lower = inhibition) in assay [2] amounted to 29.9%. Moreover, in assay [3], the GTP binding, percent of control worked out at 82%. For the same compound, in assay [5], the GTP binding signal, raw median fluorescence (lower = inhibition) (MCF (arbitrary fluorescence units)) came out at 107.
